From PubChem BioAssay (EPA / NIEHS)
Several values for one entry are separate records, joined by “and”; a condition that tells them apart may be missing. Equal entries are not always repeated. Results filed as inconclusive are left out. A structure can be active in one record and inactive in another. Activity calls are given as the source filed them. Rule for the calls: active = hit-call score of the fitted dose curve at least 0.9, where 1 is the maximum; inconclusive = response in the unintended direction; inactive = score below 0.9.

Tests used:
[1] = biological target: T1, Estrogen receptor (Homo sapiens) + Estrogen receptor beta (Homo sapiens) (UniProt P03372+Q92731); test: OT_ER_ERaERb_0480: Odyssey Thera (OT) 8-hour HEK293T Protein-Complementation Assay for Estrogen Receptor-alpha/-beta Heterodimer (AID 2283352)
Outline: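 Increase in mean fluorescence intensity, measured by laser scanning plate cytometry, reported ER-alpha/ER-beta LBD complementation in HEK293T cells after 8 h chemical exposure. DMSO served as baseline; basal signal is low, punctate and cytoplasmic.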

[2] = biological target: Androgen Receptor/SRC-1 Co-activator, AR (gene 367) (UniProt P10275); test: OT_AR_ARSRC1_0960: Odyssey Thera (OT) 16-hour HEK293T Protein-Complementation Assay for Androgen Receptor/SRC-1 Co-activator (AID 2283353);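 note: actives raise the signal above DMSO so potency reflects increased AR and SRC-1 complex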
Outline: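 HEK293T cells stably expressing AR and SRC-1 fused to split Venus YFP fragments via (Gly4Ser)2 linkers were dosed for 16 h. Nuclear/cytoplasmic fluorescence ratio at 488 nm, ≥400 cells per image, fitted for gain of signal versus DMSO.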

[3] = biological target: Androgen Receptor/SRC-1 Co-activator, AR (gene 367) (UniProt P10275); test: OT_AR_ARSRC1_0480: Odyssey Thera (OT) 8-hour HEK293T Protein-Complementation Assay for Androgen Receptor/SRC-1 Co-activator (AID 2283354);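 note: hits raise the complementation signal above DMSO so AC50 marks enhancers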
Outline: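 HEK293T cells stably expressing AR and SRC-1 fused to split Venus YFP fragments via (Gly4Ser)2 linkers were read 8 h after compound dosing. Complementation was imaged at 488 and 635nm, and nuclear/cytoplasmic fluorescence ratio (488nm) was taken over ≥400 cells; gain-of-signal versus DMSO.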

[4] = biological target: rat Mineralocorticoid Receptor (MR), Nr3c2 (gene 25672) (UniProt P22199); test: NVS_NR_rMR: NovaScreen (NVS) Nuclear Receptor Binding Assay for rat Mineralocorticoid Receptor (MR) (AID 2283355)
Outline: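 Cell-free radioligand binding to MR in adrenalectomized rat brain supernatant, scintillation counted 24 h after dosing. Loss of signal versus DMSO baseline marks displacement. Primary screen in duplicate at 25 uM; actives retested as concentration series.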

[5] = biological target: T1, Estrogen receptor (Homo sapiens) + Estrogen receptor beta (Homo sapiens); test: OT_ER_ERaERb_1440: Odyssey Thera (OT) 24-hour HEK293T Protein-Complementation Assay for Estrogen Receptor-alpha/-beta Homodimer (AID 2283356);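 note: heteromer of ER alpha and ER beta binding domains; hits raise reporter fluorescence and both agonists and antagonists give an increase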
Outline: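 Heterodimerisation of ERα (aa 310-547) and ERβ (aa 263-489) ligand binding domains was tracked as fluorescence gain in stably transfected HEK293T cells following 24 h dosing, normalised to DMSO controls.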

[6] = biological target: Estrogen receptor beta (Homo sapiens) (UniProt Q92731); test: OT_ER_ERbERb_0480: Odyssey Thera (OT) 8-hour HEK293T Protein-Complementation Assay for Estrogen Receptor-beta/-beta Homodimer (AID 2283357);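 note: active means signal gain over DMSO baseline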
Outline: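 Readout: increase in mean fluorescence intensity (nucleus for agonists; nucleus plus cytoplasm for antagonists) relative to DMSO, from a reporter-fragment complementation of human ER-beta LBD homodimer in HEK293T cells dosed 8 hours.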

[7] = biological target: Retinoic acid receptor alpha (Homo sapiens) (UniProt P10276); test: NVS_NR_hRAR_Antagonist: NovaScreen (NVS) Nuclear Receptor Binding Assay for human Retinoic Acid Alpha Receptor Antagonism (RAR) (AID 2283358)
Outline: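 Cell-free TR-FRET binding assay on extracted receptor protein, run in antagonist mode; signal read 2 hours after chemical dosing. Loss of signal was fitted relative to DMSO baseline. Screened at 25 uM in duplicate, actives followed up in concentration series.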

[8] = biological target: Peroxisome proliferator-activated receptor gamma (Homo sapiens) (UniProt P37231); test: NVS_NR_hPPARg: NovaScreen (NVS) Nuclear Receptor Binding Assay for human Peroxisome Proliferator-activated Receptor gamma (PPARg) (AID 2283370)
Outline: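 Fluorescence polarization measures competitive binding to extracted PPARg in a cell-free format. Reading is taken at 2 h; activity is signal loss relative to DMSO. Screening at 25 uM in duplicate preceded confirmatory dose series.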

[9] = biological target: Retinoic acid receptor alpha (Homo sapiens) (UniProt P10276); test: NVS_NR_hRARa_Agonist: NovaScreen (NVS) Nuclear Receptor Binding Assay for human Retinoic Acid Alpha Receptor Agonism (RAR) (AID 2283361)
Outline: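 Cell-free TR-FRET binding read-out with extracted human RARα protein, read 2 h after compound addition. Gain of signal scored against DMSO baseline. Primary screen at a single 25 uM in duplicate; actives then retested in concentration series.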

[10] = biological target: rat Androgen Receptor (AR), Ar (gene 24208) (UniProt P15207); test: NVS_NR_rAR: NovaScreen (NVS) Nuclear Receptor Binding Assay for rat Androgen Receptor (AR) (AID 2283366)
Outline: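 Cell-free radioligand binding on extracts of prostate from testosterone-pretreated rats, read by filter-based scintillation counting 18 h after dosing. Loss of bound signal fitted positively versus DMSO; primary screen in duplicate at 25 uM, actives followed up in concentration series.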

[11] = biological target: human Peroxisome Proliferator-activated Receptor alpha (PPARa), PPARA (gene 5465) (UniProt Q07869); test: NVS_NR_hPPARa: NovaScreen (NVS) Nuclear Receptor Binding Assay for human Peroxisome Proliferator-activated Receptor alpha (PPARa) (AID 2283359);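 note: activity means loss of TR-FRET signal versus DMSO baseline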
Outline: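 Cell-free binding assay with extracted human protein, read by TR-FRET 1 h after chemical dosing. Loss of signal relative to DMSO baseline indicates binding. Primary screen used duplicate single concentration (25 uM); actives followed up in concentration series.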

[12] = system: guinea pig Dopamine Transporter (DAT), gene 100714898; test: NVS_TR_gDAT: NovaScreen (NVS) Transporter Assay for guinea pig Dopamine Transporter (DAT) (AID 2283369);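 note: active compounds lower bound radioligand signal relative to DMSO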
Outline: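 Test chemicals were incubated 2 h with guinea pig striatal membranes and a radioligand; bound label was separated by filtration and counted. Screening ran at 25 uM, followed by concentration-response testing to a 50 uM maximum.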

[13] = biological target: human Dopamine Transporter (DAT), SLC6A3 (gene 6531) (UniProt Q01959); test: NVS_TR_hDAT: NovaScreen (NVS) Transporter Assay for human Dopamine Transporter (DAT) (AID 2283374);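 note: activity means loss of bound radioligand signal relative to DMSO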
Outline: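 Cell-free radioligand binding to extracted human DAT protein, read 1 h after dosing by filter-based scintillation counting. Loss of specific binding scored against DMSO baseline; primary screen in duplicate at 25 uM, actives then run in concentration series.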

[14] = biological target: human Thyroid Receptor Alpha (TRa), THRA (gene 7067) (UniProt P10827); test: NVS_NR_hTRa_Antagonist: NovaScreen (NVS) Nuclear Receptor Binding Assay for human Thyroid Receptor Alpha Antagonism (TRa) (AID 2283362)
Outline: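 Chemicals were first screened in duplicate at 25 uM, then actives were retested in concentration series. Binding to the extracted receptor was measured 1 h after dosing by AlphaLISA chemiluminescence, with decreased signal versus DMSO scored as activity.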

Measured: AC50

Estrogen receptor beta (Homo sapiens), sequence (Q92731 whole entry, looked up, the tested form may be a part): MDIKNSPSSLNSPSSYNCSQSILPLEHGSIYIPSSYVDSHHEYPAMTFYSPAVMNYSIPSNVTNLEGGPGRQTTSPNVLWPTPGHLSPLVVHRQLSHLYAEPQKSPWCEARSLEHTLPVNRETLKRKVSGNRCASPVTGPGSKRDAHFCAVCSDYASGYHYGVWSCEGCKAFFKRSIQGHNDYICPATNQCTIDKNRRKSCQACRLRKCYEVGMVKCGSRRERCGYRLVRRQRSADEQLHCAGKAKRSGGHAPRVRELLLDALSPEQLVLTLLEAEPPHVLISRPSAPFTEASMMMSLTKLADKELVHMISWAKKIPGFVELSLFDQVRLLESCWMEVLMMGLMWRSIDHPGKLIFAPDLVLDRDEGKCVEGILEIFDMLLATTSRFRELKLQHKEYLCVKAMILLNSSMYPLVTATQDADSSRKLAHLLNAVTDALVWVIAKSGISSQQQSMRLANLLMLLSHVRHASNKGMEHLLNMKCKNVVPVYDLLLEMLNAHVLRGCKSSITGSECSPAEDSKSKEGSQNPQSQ
Retinoic acid receptor alpha (Homo sapiens), sequence (P10276 whole entry, looked up): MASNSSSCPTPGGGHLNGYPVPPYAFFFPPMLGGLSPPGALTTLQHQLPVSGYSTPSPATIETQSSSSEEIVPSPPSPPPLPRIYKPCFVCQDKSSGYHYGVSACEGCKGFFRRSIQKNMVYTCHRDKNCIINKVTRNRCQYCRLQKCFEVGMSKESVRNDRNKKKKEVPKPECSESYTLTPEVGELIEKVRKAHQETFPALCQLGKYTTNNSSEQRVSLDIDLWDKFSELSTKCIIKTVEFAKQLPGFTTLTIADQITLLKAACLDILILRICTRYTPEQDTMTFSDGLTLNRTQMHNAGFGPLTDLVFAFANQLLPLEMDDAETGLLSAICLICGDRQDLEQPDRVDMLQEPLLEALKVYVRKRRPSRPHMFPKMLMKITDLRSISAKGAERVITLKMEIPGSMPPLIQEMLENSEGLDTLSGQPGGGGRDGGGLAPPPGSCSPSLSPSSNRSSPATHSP
Androgen Receptor/SRC-1 Co-activator, AR (gene 367), sequence (P10275 whole entry, looked up, the tested form may be a part): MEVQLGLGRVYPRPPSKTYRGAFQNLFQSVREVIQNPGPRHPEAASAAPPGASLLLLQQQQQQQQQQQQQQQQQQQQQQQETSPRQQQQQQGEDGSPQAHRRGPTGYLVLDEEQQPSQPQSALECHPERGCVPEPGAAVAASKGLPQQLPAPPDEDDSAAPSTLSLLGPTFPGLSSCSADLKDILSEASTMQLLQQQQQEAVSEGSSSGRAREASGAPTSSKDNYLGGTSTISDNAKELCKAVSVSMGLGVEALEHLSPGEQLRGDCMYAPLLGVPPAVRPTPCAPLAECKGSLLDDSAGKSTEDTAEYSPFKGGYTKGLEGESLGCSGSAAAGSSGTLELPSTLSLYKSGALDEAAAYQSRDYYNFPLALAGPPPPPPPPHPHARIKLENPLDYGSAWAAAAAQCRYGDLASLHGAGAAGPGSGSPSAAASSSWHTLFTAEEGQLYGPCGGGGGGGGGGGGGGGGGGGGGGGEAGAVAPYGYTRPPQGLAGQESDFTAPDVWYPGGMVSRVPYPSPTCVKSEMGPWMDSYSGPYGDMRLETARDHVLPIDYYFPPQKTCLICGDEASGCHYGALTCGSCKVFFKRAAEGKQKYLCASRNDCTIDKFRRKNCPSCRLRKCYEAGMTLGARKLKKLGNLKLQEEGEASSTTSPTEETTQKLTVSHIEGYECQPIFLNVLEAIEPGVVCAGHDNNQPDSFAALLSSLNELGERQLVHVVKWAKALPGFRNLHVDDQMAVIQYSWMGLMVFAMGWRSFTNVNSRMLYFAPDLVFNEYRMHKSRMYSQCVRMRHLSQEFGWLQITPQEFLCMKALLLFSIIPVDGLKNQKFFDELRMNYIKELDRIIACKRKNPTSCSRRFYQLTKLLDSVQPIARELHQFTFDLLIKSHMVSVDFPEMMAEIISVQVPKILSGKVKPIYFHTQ
Peroxisome proliferator-activated receptor gamma (Homo sapiens), sequence (P37231 whole entry, looked up): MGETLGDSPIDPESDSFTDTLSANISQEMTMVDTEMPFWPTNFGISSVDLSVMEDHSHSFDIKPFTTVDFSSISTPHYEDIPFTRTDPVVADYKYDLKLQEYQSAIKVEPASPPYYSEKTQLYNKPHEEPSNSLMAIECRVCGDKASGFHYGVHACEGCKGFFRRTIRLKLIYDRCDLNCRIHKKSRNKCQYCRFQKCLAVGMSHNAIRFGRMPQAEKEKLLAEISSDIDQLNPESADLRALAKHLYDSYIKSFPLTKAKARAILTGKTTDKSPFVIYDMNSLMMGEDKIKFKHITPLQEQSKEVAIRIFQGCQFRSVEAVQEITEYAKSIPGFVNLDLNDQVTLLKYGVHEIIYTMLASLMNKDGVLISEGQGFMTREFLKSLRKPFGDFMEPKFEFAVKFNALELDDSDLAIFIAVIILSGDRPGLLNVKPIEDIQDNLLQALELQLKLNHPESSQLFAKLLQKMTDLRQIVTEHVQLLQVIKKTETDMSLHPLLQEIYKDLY
rat Androgen Receptor (AR), Ar (gene 24208), sequence (P15207 whole entry, looked up): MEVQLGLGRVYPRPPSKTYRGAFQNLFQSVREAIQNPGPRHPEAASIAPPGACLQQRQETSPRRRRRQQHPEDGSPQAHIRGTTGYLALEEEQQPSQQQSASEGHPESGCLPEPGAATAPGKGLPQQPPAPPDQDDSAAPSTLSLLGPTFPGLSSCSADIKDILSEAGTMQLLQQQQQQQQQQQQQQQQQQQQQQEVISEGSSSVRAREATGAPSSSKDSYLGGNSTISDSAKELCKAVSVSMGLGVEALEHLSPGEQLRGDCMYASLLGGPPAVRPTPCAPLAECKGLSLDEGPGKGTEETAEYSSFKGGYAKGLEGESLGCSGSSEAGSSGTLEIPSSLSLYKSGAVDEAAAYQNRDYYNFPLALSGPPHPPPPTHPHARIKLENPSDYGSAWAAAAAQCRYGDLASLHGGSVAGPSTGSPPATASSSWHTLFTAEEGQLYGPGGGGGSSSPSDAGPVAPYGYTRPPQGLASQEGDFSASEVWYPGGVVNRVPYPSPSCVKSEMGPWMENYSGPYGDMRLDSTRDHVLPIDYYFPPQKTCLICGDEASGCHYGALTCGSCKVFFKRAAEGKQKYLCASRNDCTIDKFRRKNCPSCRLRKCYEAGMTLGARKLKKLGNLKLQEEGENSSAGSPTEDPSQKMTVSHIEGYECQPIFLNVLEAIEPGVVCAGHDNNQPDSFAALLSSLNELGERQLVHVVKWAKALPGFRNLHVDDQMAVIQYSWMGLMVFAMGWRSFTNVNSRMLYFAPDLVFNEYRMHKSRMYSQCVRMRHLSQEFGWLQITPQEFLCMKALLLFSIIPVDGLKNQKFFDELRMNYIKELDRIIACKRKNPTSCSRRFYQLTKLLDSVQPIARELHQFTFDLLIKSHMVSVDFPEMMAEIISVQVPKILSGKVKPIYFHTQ
T1 sequence (P03372 whole entry, looked up, the tested form may be a part): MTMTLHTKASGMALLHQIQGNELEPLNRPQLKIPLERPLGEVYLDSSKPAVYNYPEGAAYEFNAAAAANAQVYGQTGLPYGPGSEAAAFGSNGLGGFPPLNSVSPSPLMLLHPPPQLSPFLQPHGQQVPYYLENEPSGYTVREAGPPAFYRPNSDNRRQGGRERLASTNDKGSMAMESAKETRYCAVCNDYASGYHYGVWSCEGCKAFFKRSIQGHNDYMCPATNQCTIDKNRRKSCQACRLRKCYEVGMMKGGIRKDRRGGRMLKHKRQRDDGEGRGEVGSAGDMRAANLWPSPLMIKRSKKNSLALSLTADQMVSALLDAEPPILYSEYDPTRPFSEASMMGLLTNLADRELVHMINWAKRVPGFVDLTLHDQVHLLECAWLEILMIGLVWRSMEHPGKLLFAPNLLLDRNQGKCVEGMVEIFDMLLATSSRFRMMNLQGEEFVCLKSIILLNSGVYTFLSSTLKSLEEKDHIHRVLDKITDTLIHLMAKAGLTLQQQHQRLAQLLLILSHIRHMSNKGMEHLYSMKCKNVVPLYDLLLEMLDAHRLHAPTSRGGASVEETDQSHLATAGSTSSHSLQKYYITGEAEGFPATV
T1 sequence (Q92731 whole entry, looked up, the tested form may be a part): as the sequence (Q92731 whole entry, looked up, the tested form may be a part) above
human Thyroid Receptor Alpha (TRa), THRA (gene 7067), sequence (P10827 whole entry, looked up): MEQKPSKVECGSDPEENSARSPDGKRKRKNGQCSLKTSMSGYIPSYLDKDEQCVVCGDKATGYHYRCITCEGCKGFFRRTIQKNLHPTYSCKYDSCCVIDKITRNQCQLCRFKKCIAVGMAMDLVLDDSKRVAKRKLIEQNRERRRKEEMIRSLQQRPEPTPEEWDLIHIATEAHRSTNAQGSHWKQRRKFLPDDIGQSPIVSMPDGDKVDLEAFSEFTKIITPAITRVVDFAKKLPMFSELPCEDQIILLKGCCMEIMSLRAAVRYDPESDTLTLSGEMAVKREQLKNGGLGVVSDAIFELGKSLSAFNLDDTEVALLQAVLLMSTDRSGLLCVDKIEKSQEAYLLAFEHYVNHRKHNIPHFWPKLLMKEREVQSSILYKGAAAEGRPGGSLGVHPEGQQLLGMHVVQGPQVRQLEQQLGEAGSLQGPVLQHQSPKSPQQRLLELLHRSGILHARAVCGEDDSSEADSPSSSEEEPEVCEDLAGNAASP

CCSC(=O)N(CC(C)C)CC(C)C
inactive: [1] | [2] | [3] | [4] | [5] | [6]

COC(=O)c1ccccc1C(=O)O
inactive: [1] | [5] | [6] | [7] | [8]

O=C(c1ccc(O)cc1O)c1ccc(O)cc1O
active: [1] 2.03 µM and 1.72 µM and 2.14 µM | [2] 10.2 µM and 9.93 µM and 10.7 µM | [3] 11.1 µM and 8.01 µM and 9.37 µM | [5] 12.6 µM and 8.31 µM and 9.09 µM | [6] 1.6 µM and 1.63 µM and 1.4 µM | [9] 25 µM and 33.4 µM | [10] 7.84 µM [middle of 4 runs] | [8] 40.4 µM
inactive: [9] | [8]

CN(C)C(=O)Nc1ccc(Cl)c(Cl)c1
inactive: [2] | [3] | [11]

N#CSCSc1nc2ccccc2s1
inactive: [5] | [6] | [8]
active: [2] 12.1 µM | [3] 21.9 µM | [12] 42.1 µM | [13] 13.7 µM and 3.9 µM

O=C(O)C1(C(=O)Nc2ccc(Cl)cc2Cl)CC1
inactive: [1] | [2] | [5] | [6] | [7]
active: [8] 8.65 µM

CCCN(CCC)C(=O)SCC
inactive: [1] | [2] | [3] | [4] | [5] | [6] | [14] | [10] | [8]
